Experimental data from PubChem BioAssay (NCI).
Compounds without any hit were thinned out: in the full panel of roughly 83,000, 20% have a hit.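 Single-dose data. Exposure time 48 hours. Values below 10 considered active.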 Unmarked numbers belong to inactive results. The source made the active and inactive calls.

test system: MDA-MB-468 breast; assay: NCI-60 one-dose screen, 48 h (100 = growth as untreated, 0 = no growth, -100 = all killed); conditions: 10 µM unless noted

| SMILES | growth |
| --- | --- |
| CCOC(=O)c1c2c(c(C)n1Cc1ccccc1)-c1nc(N)ncc1CC2 | 100% |
| c1ccc(Nc2ncc3c(n2)-c2cccn2CC3)cc1 | 4.29% (active) |
| CCN(CC)Cc1cccc(C(=O)OC)c1 | 97.2% |
| N=C(N)c1ccc(-c2ccc(-c3cc(Cl)cc(Cl)c3)s2)cc1 | -77.6% (active) |
